Source: PubChem BioAssay AID1159580 (chemical genetic matrix, 2015)
Hit rate of the full screen: of about 5,500 compounds, about 2,000 (36%) were called active. Roughly 18% stayed inconclusive and do not appear here. Cut-off read from the data, not from the text of the source: active = normalized growth mostly below about 0.91 (no sharp cut-off); inconclusive = no clear call, values can overlap the other calls; inactive = mostly above about 0.92. The list shows a part of the results.

Experiment: chemical genetic growth profiling, strain panel (AID 1159580);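 note: tested at 20 µM; growth read once vehicle control cultures reached saturation at 30 °C; 1 = growth at the plate median or of vehicle wells; lower values mean less growth of the strain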
Details: S. cerevisiae deletion strains, growth OD
[1] = locus YDL101C, strain DUN1, active compounds read low
[2] = locus YHR030C, strain SLT2, active compounds read low

Measured: normalized growth

O=C(c1cccc([N+](=O)[O-])c1)c1cc2cc(Br)cc(Br)c2o1
inactive: locus YAL013W, strain DEP1, active compounds read low 0.993 | locus YBR229C, strain ROT2, active compounds read low 0.997 | [1] 1.01 | locus YDL134C, strain PPH21, active compounds read low 0.994 | locus YDR150W, strain NUM1, active compounds read low 0.952 | locus YEL061C, strain CIN8, active compounds read low 0.983 | locus YGR078C, strain PAC10, active compounds read low 0.989 | locus YGR229C, strain SMI1, active compounds read low 1 | [2] 0.837 | locus YHR087W, strain rtc3, active compounds read low 0.981 | locus YJR043C, strain POL32, active compounds read low 0.997 | locus YJR075W, strain HOC1, active compounds read low 0.975 | locus YKL190W, strain CNB1, active compounds read low 0.996 | locus YLR039C, strain RIC1, active compounds read low 0.954 | locus YLR058C, strain SHM2 (second series), active compounds read low 0.994 | locus YLR085C, strain ARP6, active compounds read low 0.847 | locus YLR262C, strain YPT6, active compounds read low 0.974 | locus YML094W, strain GIM5, active compounds read low 0.988 | locus YMR219W, strain ESC1, active compounds read low 0.994 | locus YMR263W, strain SAP30, active compounds read low 0.96 | locus YMR307W, strain GAS1, active compounds read low 0.864 | locus YNL153C, strain GIM3, active compounds read low 0.988 | locus YNL298W, strain CLA4 (second series), active compounds read low 0.948 | locus YNL322C, strain KRE1, active compounds read low 0.991 | locus YNR030W, strain Alg12, active compounds read low 0.953 | locus YOL006C, strain TOP1, active compounds read low 0.935 | locus YPL055C, strain LGE1, active compounds read low 0.974 | locus YPL241C, strain CIN2, active compounds read low 0.942 | locus YPR135W, strain CTF4, active compounds read low 0.964

CN1c2ccccc2C(C)(C)C12C=Cc1cc(O)ccc1O2 (stereo not given)
inactive: locus YAR019C, strain CDC15, active compounds read low 0.981 | locus YBL105C, strain PKC1, active compounds read low 0.981 | locus YBR135W, strain CKS1, active compounds read low 0.977 | locus YBR136W, strain MEC1, active compounds read low 0.981 | locus YBR160W, strain CDC28, active compounds read low 0.984 | locus YDL017W, strain CDC7, active compounds read low 0.974 | locus YDL028C, strain MPS1, active compounds read low 0.979 | [1] 0.975 | locus YDL108W, strain KIN28, active compounds read low 0.974 | locus YDL132W, strain cdc53, active compounds read low 0.977 | locus YDL214C, strain PRR2, active compounds read low 0.986 | locus YDR052C, strain DBF4, active compounds read low 0.982 | locus YDR054C, strain cdc34, active compounds read low 0.97 | locus YDR226W, strain ADK1, active compounds read low 0.972 | locus YDR477W, strain SNF1, active compounds read low 0.971 | locus YER123W, strain YCK3, active compounds read low 0.987 | locus YER133W, strain GLC7, active compounds read low 0.974 | locus YFL009W, strain cdc4, active compounds read low 0.968 | locus YFL029C, strain CAK1, active compounds read low 0.978 | locus YFR003C, strain YPI1, active compounds read low 0.976 | locus YFR019W, strain FAB1, active compounds read low 0.993 | locus YFR028C, strain CDC14, active compounds read low 0.976 | locus YGR040W, strain KSS1, active compounds read low 0.972 | locus YGR052W, strain FMP48, active compounds read low 1.01 | locus YGR092W, strain DBF2, active compounds read low 0.996 | [2] 0.897 | locus YHR079C, strain IRE1, active compounds read low 1.01 | locus YHR082C, strain KSP1, active compounds read low 1.06 | locus YHR205W, strain SCH9, active compounds read low 0.985 | locus YIL147C, strain SLN1, active compounds read low 0.978 | locus YJL095W, strain BCK1, active compounds read low 1.01 | locus YJL128C, strain PBS2, active compounds read low 0.942 | locus YJL157C, strain FAR1, active compounds read low 0.978 | locus YJR016C, strain ILV3, active compounds read low 0.968 | locus YJR066W, strain TOR1 (second series), active compounds read low 0.965 | locus YJR066W, strain TOR1, active compounds read low 1.08 | locus YKL048C, strain ELM1, active compounds read low 0.975 | locus YKL067W, strain YNK1, active compounds read low 0.975 | locus YKL101W, strain HSL1, active compounds read low 0.962 | locus YKL193C, strain SDS22, active compounds read low 0.973 | locus YKL203C, strain TOR2, active compounds read low 1.05 | locus YLR113W, strain HOG1, active compounds read low 0.891 | locus YLR133W, strain CKI1, active compounds read low 0.984 | locus YLR403W, strain SFP1, active compounds read low 1.01 | locus YML070W, strain DAK1, active compounds read low 0.978 | locus YMR001C, strain CDC5, active compounds read low 0.971 | locus YMR205C, strain PFK2 (second series), active compounds read low 0.991 | locus YMR277W, strain FCP1, active compounds read low 0.973 | locus YNL006W, strain LST8, active compounds read low 0.978 | locus YNL020C, strain ARK1, active compounds read low 0.982 | locus YNL161W, strain CBK1, active compounds read low 0.973 | locus YNL183C, strain NPR1, active compounds read low 1.08 | locus YNL207W, strain RIO2, active compounds read low 0.974 | locus YNL222W, strain SSU72, active compounds read low 0.986 | locus YNL307C, strain MCK1 (second series), active compounds read low 0.978 | locus YOL078W, strain AVO1, active compounds read low 0.975 | locus YOL136C, strain PFK27, active compounds read low 0.991 | locus YOR061W, strain CKA2, active compounds read low 0.993 | locus YOR119C, strain RIO1, active compounds read low 1.05 | locus YOR231W, strain MKK1, active compounds read low 1.02 | locus YOR329C, strain SCD5, active compounds read low 0.985 | locus YPL031C, strain PHO85, active compounds read low 0.962 | locus YPL153C, strain RAD53, active compounds read low 0.958 | locus YPL204W, strain HRR25, active compounds read low 0.943 | locus YPL209C, strain IPL1, active compounds read low 0.974 | locus YPL256C, strain CLN2, active compounds read low 0.899 | locus YPR025C, strain CCL1, active compounds read low 0.993 | locus YPR106W, strain ISR1, active compounds read low 0.984 | locus YPR111W, strain DBF20, active compounds read low 0.977 | strain NNK1, active compounds read low 0.989 | strain TSCII, active compounds read low 0.978
